What all share (settings): mRNA level, 48 h; actives raise or lower the signal
Read-out in assay [1]: CFLAR gene, CFLAR (gene 8837)
The assay can be described thus: LTEA_HepaRG_CFLAR: Life Technologies and Expression Analysis (LTEA) Assay for CFLAR gene using HepaRG (AID 2283455). The gist of the method:
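Gain- or loss-of-signal changes in CFLAR transcript were fitted bidirectionally relative to 0.5% DMSO. Cells (HepaRG, duplicate wells) were dosed for 48 h across eight half-log concentrations topping at 100 uM; quantitation by TaqMan qRT-PCR.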

Read-out in assay [2]: Forkhead box O1 (FOXO1), FOXO1 (gene 2308)
Briefly: LTEA_HepaRG_FOXO1: Life Technologies and Expression Analysis (LTEA) Assay for Forkhead box O1 (FOXO1) using HepaRG (AID 2283456). The gist of the method: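 Using one lot of HepaRG hepatic cells kept in 0.5% DMSO, the team applied test chemicals in duplicate, half-log dilutions from 100 uM, for 48 h. Expression, normalised to ACTB/GAPDH/POLR2A, was compared with vehicle in either direction.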

Read-out in assay [3]: growth arrest and DNA damage 45 (GADD45A), GADD45A (gene 1647)
Briefly: LTEA_HepaRG_GADD45A: Life Technologies and Expression Analysis (LTEA) Assay for growth arrest and DNA damage 45 (GADD45A) using HepaRG (AID 2283458). Put shortly: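 Transcript induction or loss, quantified by TaqMan qRT-PCR against three housekeeping genes, is the read-out. HepaRG cells received chemicals for 48 h across eight half-log concentrations from 100 uM in 0.5% DMSO; gain and loss fitted relative to DMSO.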

Read-out in assay [4]: Forkhead box O3 (FOXO3), FOXO3 (gene 2309)
Briefly: LTEA_HepaRG_FOXO3: Life Technologies and Expression Analysis (LTEA) Assay for Forkhead box O3 (FOXO3) using HepaRG (AID 2283459). Put shortly:
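Gene-expression endpoint: FOXO3 transcript level by qRT-PCR in HepaRG cultures treated 48 h with chemicals up to 100 uM (half-log, 0.5% DMSO vehicle).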

Read-out in assay [5]: ABC Transporter (ABCB1), ABCB1 (gene 5243)
The assay can be described thus: LTEA_HepaRG_ABCB1: Life Technologies and Expression Analysis (LTEA) Assay for ABC Transporter (ABCB1) using HepaRG (AID 2283460). The gist of the method:
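Human liver HepaRG line treated 48 h with up to 100 uM compound (eight half-log points, 0.5% DMSO); ABCB1 mRNA change fitted bidirectionally against DMSO controls.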

Read-out in assay [6]: growth arrest and DNA damage 45 (GADD45B), GADD45B (gene 4616)
Briefly: LTEA_HepaRG_GADD45B: Life Technologies and Expression Analysis (LTEA) Assay for growth arrest and DNA damage 45 (GADD45B) using HepaRG (AID 2283461). Put shortly:
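Values are bidirectional concentration-response fits against 0.5% DMSO controls. Underlying data: qRT-PCR mRNA levels in human HepaRG liver cells treated 48 h in serum-free induction medium, eight concentrations topping at 100 uM.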

Read-out in assay [7]: ABC Transporter (ABCC3), ABCC3 (gene 8714)
Briefly: LTEA_HepaRG_ABCC3: Life Technologies and Expression Analysis (LTEA) Assay for ABC Transporter (ABCC3) using HepaRG (AID 2283462). The gist of the method: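 Differentiated HepaRG liver cells receive test chemicals at eight concentrations (max 100 uM) for 48 h. Expression of ABCC3 is quantified by qRT-PCR against ACTB, GAPDH and POLR2A, and activity is fitted in both directions against the DMSO control.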

Read-out in assay [8]: ABC Transporter (ABCB11), ABCB11 (gene 8647)
The assay can be described thus: LTEA_HepaRG_ABCB11: Life Technologies and Expression Analysis (LTEA) Assay for ABC Transporter (ABCB11) using HepaRG (AID 2283463). Put shortly:
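Using HepaRG cultures held in 0.5% DMSO, chemicals were tested at half-log dilutions from 100 uM for 48 h. Induction or suppression of ABCB11 mRNA, normalized to ACTB, GAPDH and POLR2A, was fitted bidirectionally against vehicle.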

Read-out in assay [9]: ABC Transporter (ABCC2), ABCC2 (gene 1244)
The assay can be described thus: LTEA_HepaRG_ABCC2: Life Technologies and Expression Analysis (LTEA) Assay for ABC Transporter (ABCC2) using HepaRG (AID 2283464). Put shortly: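 Gene expression of ABCC2 was determined by qRT-PCR in HepaRG cells exposed 48 h to chemicals (highest 100 uM, half-log dilutions). Activity was fitted in both directions relative to 0.5% DMSO vehicle.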

Read-out in assay [10]: ATP-citrate lyase (ACLY), ACLY (gene 47)
The assay can be described thus: LTEA_HepaRG_ACLY: Life Technologies and Expression Analysis (LTEA) Assay for ATP-citrate lyase (ACLY) using HepaRG (AID 2283466). The gist of the method: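 ACLY expression changes in human HepaRG liver cells are quantified by qRT-PCR after 48 h exposure to test chemicals (maximum 100 uM, half-log steps). Values are fitted in both directions relative to 0.5% DMSO vehicle.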

Read-out in assay [11]: Peroxisomal acyl-coenzyme A oxidase 1 (ACOX1) gene, ACOX1 (gene 51)
The assay can be described thus: LTEA_HepaRG_ACOX1: Life Technologies and Expression Analysis (LTEA) Assay for Peroxisomal acyl-coenzyme A oxidase 1 (ACOX1) gene using HepaRG (AID 2283467). Put shortly: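 Human HepaRG hepatic cultures, 48 h treatment with test chemicals up to 100 uM. ACOX1 expression read by qRT-PCR relative to 0.5% DMSO vehicle.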

Read-out in assay [12]: Alkaline Phosphatase, Placental (ALPP) gene, ALPP (gene 250)
The assay can be described thus: LTEA_HepaRG_ALPP: Life Technologies and Expression Analysis (LTEA) Assay for Alkaline Phosphatase, Placental (ALPP) gene using HepaRG (AID 2283468).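 On AC50: ALPP transcript by TaqMan qRT-PCR normalized to ACTB GAPDH and POLR2A.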 The gist of the method:
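Expression of ALPP was quantified by qRT-PCR against three housekeeping genes in human HepaRG cultures treated for 48 h with an eight-point concentration series up to 100 uM. Activity in either direction was fitted relative to 0.5% DMSO.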

Read-out in assay [13]: Bcl-2 (BAD) gene, BAD (gene 572)
The assay can be described thus: LTEA_HepaRG_BAD: Life Technologies and Expression Analysis (LTEA) Assay for Bcl-2 (BAD) gene using HepaRG (AID 2283469). Put shortly: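 Activity values reflect up- or down-regulation of BAD mRNA in human HepaRG hepatic cells treated 48 h in serum-free medium, with eight-point half-log dosing capped at 100 uM and 0.5% DMSO vehicle.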

Read-out in assay [14]: Bcl-2 (BAX) gene, BAX (gene 581)
The assay can be described thus: LTEA_HepaRG_BAX: Life Technologies and Expression Analysis (LTEA) Assay for Bcl-2 (BAX) gene using HepaRG (AID 2283470). The gist of the method:
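Cells were thawed, plated for 48 h, moved to serum-free induction medium and dosed for 48 h (highest concentration 100 uM, half-log steps, 0.5% DMSO). Total RNA was then analysed for BAX expression by qRT-PCR.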

Read-out in assay [15]: adenosine kinase (ADK) gene, ADK (gene 132)
Briefly: LTEA_HepaRG_ADK: Life Technologies and Expression Analysis (LTEA) Assay for adenosine kinase (ADK) gene using HepaRG (AID 2283471). Put shortly:
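HepaRG (human liver), 48 h chemical exposure, 8-pt half-log series, top 100 uM, 0.5% DMSO vehicle. Readout: ADK mRNA by qRT-PCR vs housekeeping genes; bidirectional curve fit relative to DMSO baseline.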

Read-out in assay [16]: Alpha-fetoprotein (AFP) gene, AFP (gene 174)
The assay can be described thus: LTEA_HepaRG_AFP: Life Technologies and Expression Analysis (LTEA) Assay for Alpha-fetoprotein (AFP) gene using HepaRG (AID 2283472).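 On AC50: AFP transcript by TaqMan qRT-PCR normalized to ACTB GAPDH and POLR2A.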 The gist of the method: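 Chemicals were tested on differentiated HepaRG cells for 48 hours at eight concentrations up to 100 uM, with 0.5% DMSO as vehicle. AFP expression was then quantified by qRT-PCR and analyzed for gain or loss relative to DMSO.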

Read-out in another assay: BCL2L11 (gene 10018)
The assay can be described thus: LTEA_HepaRG_BCL2L11: Life Technologies and Expression Analysis (LTEA) Assay for Bcl-2 (BCL2L11) gene using HepaRG (AID 2283473). Put shortly:
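Cells were plated, cultured 48 h, switched to serum-free induction medium, then dosed in duplicate for 48 h at eight half-log concentrations up to 100 uM. Lysates underwent RNA isolation and TaqMan qRT-PCR; gain or loss versus DMSO was fitted.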

Read-out in assay [17]: Apolipoprotein A-V (APOA5) gene, APOA5 (gene 116519)
Briefly: LTEA_HepaRG_APOA5: Life Technologies and Expression Analysis (LTEA) Assay for Apolipoprotein A-V (APOA5) gene using HepaRG (AID 2283474). Put shortly: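 Human liver HepaRG cells are treated 48 h with test chemicals (100 uM top, half-log dilutions, 0.5% DMSO). APOA5 mRNA induction or loss is measured by qRT-PCR relative to vehicle.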

Active and inactive are the calls of the source. How the source made its calls: active means hit-call score of the fitted dose curve at least 0.9, where 1 is the maximum; inactive means score below 0.9.

Take `OC12N=C(c3ccccc3)SC1Cc1cc(Cl)ccc12` (centres undefined): the AC50 (usually the concentration at which the activity in the assay is half-maximal) is 5 µM (active) in assay [1]; 4.85 µM (active) in assay [4]; 17 µM (active) in [5]; 3.34 µM (active) in assay [6]; 21 µM (active) in assay [7]; 16.7 µM (active) in assay [8]. The AC50 in assay [10] was 0.377 µM (active); in [11], 21.1 µM (active); in assay [12], 35.7 µM (active); in assay [16], 36.4 µM (active); in the assay with BCL2L11 (gene 10018), 2.86 µM (active); in assay [17] it was 25.2 µM (active). For the same compound, the compound was classed as inactive in assay [2], in [3], in assay [9], in assay [13], in assay [14] and in assay [15].
With `COc1ccc2cc(S(=O)(=O)N[C@H](CC(=O)N[C@H](Cc3ccc(CN4[C@H](C)CCC[C@@H]4C)cc3)C(=O)N(C)C(C)C)c3ccc4c(c3)OCO4)ccc2c1`, the AC50 in assay [1] is 15.1 µM (active); in assay [2], 25.2 µM (active); in assay [3], 25.9 µM (active); in [5] it was 23.1 µM (active); in assay [6], 47.8 µM (active); in assay [7], 11.2 µM (active). The AC50 in assay [8] is 24.2 µM (active); in [9], 16.2 µM (active); in assay [11], 20.3 µM (active); in assay [12], 0.741 µM (active); in [14], 81.8 µM (active); in the assay with BCL2L11 (gene 10018), 84.9 µM (active). Also, the outcome in assay [4], in assay [10], in assay [13], in [16] and in [17] was inactive.
In the case of `C[C@]12CC[C@@H]3c4ccc(O)cc4CC[C@H]3[C@@H]1CCC2=O`, the call in assay [1], in assay [2], in assay [3], in assay [4], in [6] and in assay [7] was inactive. The result in assay [8], in assay [9], in assay [10], in assay [11], in [12] and in assay [13] was inactive. Moreover, the compound was called inactive (in assay [14]; with BCL2L11 (gene 10018); in assay [17]). Also, the AC50 is 14.4 µM (active) in assay [5] and 26.6 µM (active) in assay [16].
Regarding `OCCO`, the call in assay [1], in assay [2], in assay [3], in [5], in assay [6] and in assay [7] was inactive. Also, the compound was called inactive in assay [8], in assay [9], in assay [10], in [11], in assay [12] and in assay [13]. In addition, the call (in assay [14]; in [15]; in [16]; with BCL2L11 (gene 10018); in assay [17]) was inactive. For the same compound, the AC50 in assay [4] is 12.7 µM (active).
On to `CC1=CC(=O)/C(=C(/C)O)C(=O)O1`, for which the call in assay [1], in assay [2], in assay [3], in assay [4], in [5] and in [6] was inactive. The result in assay [7], in assay [8], in assay [9], in [10], in [11] and in assay [12] was inactive. For the same compound, the call (in [13]; in [14]; in assay [16]; with BCL2L11 (gene 10018); in assay [17]) was inactive.
With `CN(C)c1ccc(C(=C2C=CC(=[N+](C)C)C=C2)c2ccc(N(C)C)cc2)cc1`, the half-maximal activity concentration (AC50) in assay [1] was 29.6 µM (active); in assay [2], 10.1 µM (active); in [3] it was 50 µM (active); in assay [4], 17.4 µM (active); in [5], 12.9 µM (active); in assay [6] it was 3.56 µM (active). The AC50 is 85.8 µM (active) in assay [7]; 3.65 µM (active) in assay [8]; 18.8 µM (active) in [9]; 12.5 µM (active) in assay [10]; 12.9 µM (active) in [11]; 3.9 µM (active) in assay [12]. The AC50 is 20.7 µM (active) in [15], 1.91 µM (active) in assay [16], 23.5 µM (active) in the assay with BCL2L11 (gene 10018) and 5.32 µM (active) in assay [17]. Also, the compound was called inactive in assay [14].
